Rows were chosen to be rich in hits. Some 9.5% of all compounds tested hit in one or more screens of this group.
RE007 growth inh – less growth of the S. pombe RE007 Vpr strain. S. pombe RE007 Vpr strain, BacTiter-Glo ATP luminescence, 24 h. Potency, µM (highest dose often 92.2 µM), actives largely listed as inhibitors. 360,000 tested, 0.21% active. AID 651644; active = well fitted falling curve with a large enough effect; inconclusive = small, poorly fitted or top-dose-only effect; inactive = no such curve, though single readings can be large or run the other way; also: nearly all actives have a fitted effect of over 50% in size
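Fission yeast RE007 carrying one integrated HIV-1 vpr copy, seeded at OD 0.01 in PMG+AL medium with 23 nL pinned compound. Grown 24 h at 30 degrees; viability read by BacTiter-Glo luminescence after 5 min.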
Pf growth 48h – inhibits P. falciparum growth in the first generation, 48 h; Potency, µM (series often up to 28.7 µM), usual class: inhibitors; P. falciparum luciferase growth in erythrocytes, 48 h; 310,000 tested, 5.9% active; active = well fitted inhibition curve with a large enough effect; inconclusive = small, poorly fitted or top-dose-only effect, or another doubt; inactive = no such curve, though single readings can be large or run the other way
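First compound was added to culture medium, then infected red cells at 0.1% parasitemia and 2% hematocrit (final). After incubation at 37 C under 5% CO2, luciferase detection reagent was dispensed and light output recorded.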
NS1 function inh – inhibitors of influenza NS1 protein function; Potency, µM (top dose mostly 46.1 µM); 270,000 tested, 0.4% active; AID 2326; also: actives are rising curves; nearly all actives have a fitted effect of over 50% in size
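In this qHTS, NS1 from influenza A is expressed in budding yeast, where it slows growth. Cells are switched from glucose to 2% galactose medium (pH 6.0, -URA), treated with compound, and growth recovery is read at OD600.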
Pf growth 96h – P. falciparum growth inhibition at 96 hours; P. falciparum luciferase reporter growth, 96 h; Potency, µM (highest dose often 28.7 µM), actives largely listed as inhibitors; AID 504834; 320,000 tested, 6.9% active; active = well fitted inhibition curve with a large enough effect; inconclusive = small, poorly fitted or top-dose-only effect, or another doubt; inactive = no such curve, though single readings can be large or run the other way
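Luminescence readout: decreased luciferase signal marks inhibited growth of reporter-expressing P. falciparum in infected red cells (2% hematocrit, 0.05% parasitemia final), exposed to compound two generations (96 h, 37 C, 5% CO2).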
SARS PLpro yeast – blocks SARS-CoV papain-like protease in a yeast assay. S. cerevisiae expressing SARS-CoV PLpro, growth rescue. 330,000 tested, 0.19% active. AID 485353. Potency, µM (top dose mostly 32.9 µM), most hits filed as activators; also: nearly all actives have a fitted effect of over 55% in size
Large screens that a line does not name were inactive. Unless noted, calls follow the shape of the full dose curve.

COc1ccc2cc(CN(Cc3ccco3)C(=S)NCC3CCCO3)c(=O)[nH]c2c1 (stereo not given)	Pf growth 48h inconclusive
COc1ccc2oc(C(=O)N3CCN(C(c4ccccc4)c4ccccc4)CC3)c(C)c2c1	Pf growth 48h 3.7µM, Pf growth 96h 4.65µM (no result: NS1 function inh)
CC(C)CN(C(=O)CN(C)C(=O)Cc1c(F)cccc1Cl)c1c(N)n(CC(C)C)c(=O)[nH]c1=O	none (no result: Pf growth 48h, NS1 function inh, Pf growth 96h, SARS PLpro yeast)
Cc1ccc(C[C@@H](NS(=O)(=O)c2ccc(C(=O)O)cc2)C(=O)O)cc1	none (no result: RE007 growth inh, NS1 function inh)
O=C(CN1C(=O)c2cccc([N+](=O)[O-])c2C1=O)NCc1ccccc1	none (no result: Pf growth 48h)
COc1ccc(C(=O)Nc2ncc3c(n2)CC(C)CC3=O)cc1 (stereo not given)	none
CCn1c2ccc(F)cc2c2nnc(SCCN3CCCCC3)nc21	Pf growth 48h inconclusive, Pf growth 96h inconclusive
Nc1nc(SCCc2ccccc2)c2[nH]cnc2n1	none (no result: RE007 growth inh, Pf growth 48h, Pf growth 96h, SARS PLpro yeast)
CCc1cccc(CC)c1N(COC)C(=O)Cn1c(C(C)O)nc2ccccc21 (stereo not given)	Pf growth 96h 9.3µM
CCOC(=O)Cn1c(=O)c2c(nc(Br)n2Cc2ccccc2Cl)n(C)c1=O	Pf growth 48h inconclusive
CCn1c(=O)c2ccccc2n(CC(=O)NC2CCCCC2)c1=O	none
Cc1ccc(CNC(=O)CN(C)C2=NS(=O)(=O)c3ccccc32)cc1	none (no result: NS1 function inh)
COc1cccc(C(=O)N2CCC[C@@H]2C(=O)N2CCC[C@H]2C(=O)NCc2ccncc2)c1	none (no result: Pf growth 48h, NS1 function inh, Pf growth 96h, SARS PLpro yeast)
O=C(N/N=C/c1ccc(N2CCCCC2)o1)C(O)(c1ccccc1)c1ccccc1	Pf growth 48h 13µM, Pf growth 96h inconclusive (no result: RE007 growth inh)
COc1ccc(-n2c(COc3ccccc3)n[nH]c2=S)cc1	Pf growth 96h inconclusive
O=C(Cn1cc2c(n1)CCCCC2)NC1CCN(Cc2ccccc2)CC1	Pf growth 96h 12µM (no result: Pf growth 48h)
CC(C)c1ccc(NC2=CC(=O)CC(C)(C)C2)cc1	Pf growth 96h 4.7µM
C=CCn1c(N)cc(=O)nc1SC(C)C(=O)Nc1ccc(C(=O)OCC)cc1 (stereo not given)	Pf growth 48h 4.15µM
Cn1c(=O)c2c(nc(SCCN3CCOCC3)n2C)n(C)c1=O	Pf growth 48h inconclusive, Pf growth 96h 3.7µM
COc1ccc(CN(C2CCCC2)S(=O)(=O)c2ccc(-n3cnnn3)cc2)cc1OC	Pf growth 48h inconclusive, Pf growth 96h inconclusive
CC(=O)Nc1cccc(NC(=O)CSc2nnc3ccc(-c4ccncc4)nn23)c1	none (no result: NS1 function inh)
COc1ccc(C(c2nnnn2CC2CCCO2)N2CCN(c3cccc(C)c3C)CC2)cc1 (stereo not given)	Pf growth 48h 9.3µM
O=C(CC1SC(=Nc2ccccc2)N(CCc2ccccn2)C1=O)Nc1ccc(F)cc1 (stereo not given)	Pf growth 48h inconclusive, Pf growth 96h 4.65µM
CN(/N=C/c1cc(Cl)ccc1O)C1=NS(=O)(=O)c2ccccc21	Pf growth 48h inconclusive
Cc1cc(C)c(NC(=O)CSc2nncn2-c2cccnc2)c(C)c1	Pf growth 96h 11.7µM
O=C(CSc1nc2ccccc2c(=O)[nH]1)Nc1cccc([N+](=O)[O-])c1	Pf growth 96h 1.17µM
CN(CC1COc2ccccc2O1)C(=O)CCNS(=O)(=O)c1ccc(F)c(Cl)c1 (stereo not given)	none (no result: Pf growth 48h, NS1 function inh, Pf growth 96h, SARS PLpro yeast)
Cc1cccc(NC(=O)C2(c3ccccc3)CC2(Cl)Cl)c1 (stereo not given)	Pf growth 48h inconclusive, Pf growth 96h inconclusive
N#CC12CCCCC1CC1CCCCC1(C#N)N2N (stereo not given)	Pf growth 48h 13.1µM, Pf growth 96h inconclusive
COc1ccc(Cl)cc1NC(=O)CSc1nnc(Cc2cccn2C)n1-c1ccc(F)cc1	Pf growth 48h 13µM, Pf growth 96h inconclusive
CC(C)NC(=O)N(C)C[C@@H]1Oc2c(NC(=O)C3CCOCC3)cccc2C(=O)N([C@@H](C)CO)C[C@H]1C	none (no result: Pf growth 48h, NS1 function inh, Pf growth 96h)
C[C@@]12CC[C@H](O[C@@H]3O[C@H](CO)[C@@H](O)[C@H](O)[C@@H]3O)C[C@@H]1CC[C@H]1[C@H]2CC[C@@]2(C)[C@@H](C3=CCOC3=O)CC[C@]12O	none (no result: RE007 growth inh, Pf growth 48h, Pf growth 96h, SARS PLpro yeast)
COc1ccc(C2=Nc3ccc(C)cc3C(c3ccccc3)N2CC(=O)NN)cc1 (stereo not given)	Pf growth 96h 1.9µM
C/C(CC(=O)Nc1cccc(C(F)(F)F)c1)=N\NC(=O)C1CCCCC1	none
Cc1ccccc1Cn1c(CN2CCN(C(=O)c3ccco3)CC2)nc2c1c(=O)n(C)c(=O)n2C	Pf growth 48h inconclusive, Pf growth 96h inconclusive
CN(CC(=O)Nc1cccc(F)c1)CC(=O)Nc1cccc(S(=O)(=O)N2CCCCC2)c1	Pf growth 48h 11.7µM, Pf growth 96h inconclusive (no result: NS1 function inh)
COc1ccccc1NC1=C(N2CCCCC2)C(=O)c2ccccc2C1=O	RE007 growth inh inconclusive, Pf growth 48h 0.046µM, Pf growth 96h 0.093µM
CC(C)(C)OC(=O)C[C@H]1C/C=C\C[C@H](CC(=O)N(CCO)Cc2ccccc2)C(=O)N[C@@H](Cc2ccccc2)COC1=O	none (no result: Pf growth 48h, NS1 function inh, Pf growth 96h)
COc1ccccc1N1CCN(C(=O)CSc2nc3ccccc3o2)CC1	none (no result: Pf growth 96h)
Cc1ccc(NC(=O)CN(C)C(=O)c2cccc(S(=O)(=O)NCc3ccco3)c2)cc1	Pf growth 96h 9.3µM (no result: NS1 function inh)
CC(CCC(=O)O)C1CCC2C3CC(O)C4CC(O)CC[C@]4(C)C3CCC12C (stereo not given in full)	none (no result: Pf growth 48h, NS1 function inh, Pf growth 96h, SARS PLpro yeast)
CNC[C@H](CC1CCCCC1)NC[C@H](CO)NCCc1cccc(C(F)(F)F)c1	Pf growth 48h inconclusive, Pf growth 96h 1.9µM
CCN(c1ccccc1)S(=O)(=O)c1ccc(C(=O)Nc2ncccc2C)cc1	Pf growth 48h inconclusive (no result: NS1 function inh)
CC(NC(=O)COC(=O)c1ccco1)c1ccccc1 (stereo not given)	none (no result: Pf growth 48h)
COc1ccccc1NC(=O)C(C)OC(=O)c1cc2ccccc2[nH]1 (stereo not given)	Pf growth 48h 9.28µM, Pf growth 96h inconclusive (no result: NS1 function inh)
COc1ccccc1CNC(=O)Cn1nc(C(F)(F)F)cc1C	Pf growth 48h 12µM, Pf growth 96h 15µM (no result: NS1 function inh)
O=C(c1cccc(S(=O)(=O)N2CCCC2)c1)N1CCN(Cc2ccccc2)CC1	Pf growth 48h inconclusive, Pf growth 96h inconclusive (no result: NS1 function inh)
COc1ccc(-n2cc3c(-c4cccc(Br)c4)nnc(C)c3n2)cc1	Pf growth 48h inconclusive, Pf growth 96h inconclusive
CS(=O)(=O)N(CC(=O)N1CCCCCC1)c1cccc(Br)c1	Pf growth 96h 12µM
c1ccc(Nc2nc3ccccc3n3nnnc23)cc1	Pf growth 48h inconclusive
CCC(c1nnnn1Cc1ccco1)N(CCc1ccccc1)Cc1cc2cc(C)ccc2[nH]c1=O (stereo not given)	Pf growth 48h 13µM, NS1 function inh inconclusive
O=C1C=C(c2ccccc2)C[C@@H](c2ccc(Cl)cc2)C1	Pf growth 48h 2.62µM, Pf growth 96h inconclusive (no result: NS1 function inh)
O=C(CSc1nnc2c(n1)[nH]c1ccccc12)OCc1ccccc1	Pf growth 48h 14.7µM, Pf growth 96h inconclusive
